These results are taken from PubChem BioAssay (NCATS).

Test [1] in a line: Primary qHTS for inhibitors of nuclear receptor binding SET domain protein 2 (NSD2) in an isogenic RCH-ACV NSD2 p.E1099K mutant (9B) (AID 1645876). Also: nearly all actives have a fitted effect of over 70% in size. Also: potency is read from the fitted curve at half-maximal effect.
Test [2] is described as follows: Primary qHTS for inhibitors of nuclear receptor binding SET domain protein 2 (NSD2) in an RCH-ACV wild type WT cells (2C) (AID 1645877). Also: potency is read from the fitted curve at half-maximal effect; nearly all actives have a fitted effect of over 70% in size.
The target of test [3] is Glutathione peroxidase 1 (Homo sapiens) (UniProt P07203). Briefly: Primary qHTS Assay for Inhibitors of Recombinant Selenoprotein Glutathione Peroxidase 1 (GPX1) (AID 1845191). Also: nearly all actives have a fitted effect of over 65% in size. The procedure, abridged:
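10 nM GPX1 + cpd, 30 min RT; start w/ 1 mM GSH, 0.5 mM cumene hydroperoxide, 0.5 mM NADPH, 100 nM GR, 0.01% BSA; buffer 50 mM Tris-HCl pH 7.5, 2 mM EDTA, 150 mM NaCl; Fl 340/450, 0 & 15 min.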

Test [4] concerns the target Phospholipid hydroperoxide glutathione peroxidase GPX4 (Homo sapiens) (UniProt P36969). The test can be described thus: Primary qHTS Assay for Inhibitors of Recombinant Selenoprotein Glutathione Peroxidase 4 (GPX4) (AID 1845192). Also: nearly all actives have a fitted effect of over 65% in size. As to activity change, negative = inhibition: % is scaled to controls: 0 for no effect and ±100 for the full control effect. Summed up:
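NADPH consumption, followed by fluorescence at 340/450 nm between 0 and 15 min, reports GPX4 activity via coupled glutathione reductase (100 nM). Enzyme 200 nM was pre-exposed to compound 30 min; 0.5 mM cumene hydroperoxide and 1 mM GSH served as substrates.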

The nature of test [5]: qHTS drug screen for cell cycle checkpoint inhibitors in PARPi-resistant BRCA-mutant ovarian cancer cell lines. (AID 1963452; calls by dose curve). The note with it: PEO1/OlaR viability, CellTiter-Glo luminescence, 96 h, stronger effect = lower value. The procedure, abridged:
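PEO1, PEO4 and PEO1/OlaR ovarian cancer cells, 600 per well, exposed 96 h at 37C to a dilution series. Viability read by CellTiter-Glo luminescence, normalized to DMSO and empty wells; activity summarized as Z-AUC.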

Test [6] in a line: NCATS anti-infectives library activity on HEK293 viability as a counter-qHTS vs the C. elegans viability qHTS (AID 1745854). Also: % is scaled to controls: 0 for no effect and ±100 for the full control effect. The procedure, abridged: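 Compounds were acoustically plated (several concentrations, 1:5, final up to 41.7 uM), then 1500 HEK293 cells added per well and incubated 24 hr at 37C, 5% CO2. CellTiter-Glo was added and luminescence read after 10 min.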
In test [7] the target is Catechol O-methyltransferase (Homo sapiens) (UniProt P21964). The test can be described thus: Confirmatory Screen for Target Class Profiling of Small Molecule Inhibitors of Methyltransferases (AID 1745852; calls by dose curve; as to activity change, negative = inhibition: % is scaled to controls: 0 for no effect and ±100 for the full control effect). The note with it: MTase-Glo luminescence, SAH detection, recombinant enzyme; measured here: COMT max response; stronger effect = lower value.
Test [8] has as its target Guanidinoacetate N-methyltransferase (Homo sapiens) (UniProt Q14353). The description is as above. The note with it: MTase-Glo luminescence, SAH detection, recombinant enzyme; activity change, negative = inhibition: at 57.3 µM (top of the series) unless noted.
The target of test [9] is Nicotinamide N-methyltransferase (Homo sapiens) (UniProt P40261). The test is described as above. The note with it: MTase-Glo luminescence, SAH detection, recombinant enzyme; measured here: NNMT max response; stronger effect = lower value.
The target of test [10] is Phenylethanolamine N-methyltransferase (Homo sapiens) (UniProt P11086). Described as above. As to conditions: MTase-Glo luminescence, SAH detection, recombinant enzyme; measured here: PNMT max response; stronger effect = lower value.
Test [11] in a line: qHTS for Inhibitors of Ubiquitin-specific Protease USP2a Using CHOP2 as the Reporter: K633 Counterscreen (AID 652168). Also: % of control where 0% means no effect. Summed up: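 Cell-free interference counterscreen without USP2a: compounds pinned into enzyme-free buffer (20 mM Tris pH 8, 2 mM beta-mercaptoethanol, 0.05% Chaps), then DiUb K48-4IQF substrate added (100 nM stock); fluorescence read kinetically, Ex 525/Em 598.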

Test [12] concerns the target Ubiquitin carboxyl-terminal hydrolase 2 (Homo sapiens) (UniProt O75604). Briefly: qHTS for Inhibitors of Ubiquitin-specific Protease USP2a Using CHOP2 as the Reporter: K484 Substrate (AID 652173).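 Also: cleavage of internally quenched K48 di-ubiquitin substrate measured as rising fluorescence over time; potency is read from the fitted curve at half-maximal effect; nearly all actives have a fitted effect of over 70% in size.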 As to conditions: USP2 cleavage of DiUb K48 IQF substrate, fluorescence. The procedure, abridged: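 USP2 (dispensed at 5 nM) was pinned with compounds, then DiUb K48 internally quenched fluorescent substrate (dispensed at 100 nM) was added. The buffer was 20 mM Tris pH 8, 2 mM beta-mercaptoethanol and 0.05% CHAPS. Cleavage was read kinetically as rising fluorescence, Ex 525/Em 598.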

In test [13] the target is N-terminal Xaa-Pro-Lys N-methyltransferase 1 (Homo sapiens) (UniProt Q9BV86). The test can be described thus: Confirmatory qHTS for Inhibitors of N-terminal methyltransferase 1 (NTMT1): MTaseGlo Assay (AID 1645874). Also: potency is read from the fitted curve at half-maximal effect; nearly all actives have a fitted effect of over 65% in size. The procedure, abridged: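 Preincubation of NTMT1 (125 nM) plus SAM (100 uM) with test compounds lasted 15 min; methylation of 1 uM SPKRIA then proceeded 30 min in the dark at room temperature. Luciferase signal reported SAH produced.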

Test [14] is described as follows: NCATS anti-infectives library activity on the primary C. elegans qHTS viability assay (AID 1745855; calls by dose curve; also: potency is read from the fitted curve at half-maximal effect). Summed up: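 Viability read-out is GFP fluorescence of PE254-GFP-FLuc C. elegans, measured by laser cytometry (488 nm) at day 0, 3 and 7. Ten L1 worms per well were incubated 7 days at 21 °C with compounds and bacterial capsules in S medium.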
[15] abbreviates: measured here: PEO1 parental Z-AUC.

Where “and” joins values, the source holds several entries; their conditions need not be identical. Equal values may be shown once. Inconclusive results are not listed. Calls of active or inactive are those of the source. Unless noted, calls follow the shape of the dose curve; as a rule, active = well fitted curve in the direction sought with a large enough effect; inconclusive = small, poorly fitted or top-dose-only effect, or another doubt; inactive = no such curve, though single readings can be large; an effect the other way counts as inactive or inconclusive.

Sequence of Phospholipid hydroperoxide glutathione peroxidase GPX4 (Homo sapiens) (P36969 whole entry, looked up): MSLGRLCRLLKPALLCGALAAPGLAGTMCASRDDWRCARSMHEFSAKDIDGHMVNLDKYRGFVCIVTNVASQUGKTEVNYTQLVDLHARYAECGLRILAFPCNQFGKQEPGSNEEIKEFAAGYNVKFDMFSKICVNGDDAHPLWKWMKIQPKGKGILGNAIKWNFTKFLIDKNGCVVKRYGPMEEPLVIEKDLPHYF
Sequence of Glutathione peroxidase 1 (Homo sapiens) (P07203 whole entry, looked up): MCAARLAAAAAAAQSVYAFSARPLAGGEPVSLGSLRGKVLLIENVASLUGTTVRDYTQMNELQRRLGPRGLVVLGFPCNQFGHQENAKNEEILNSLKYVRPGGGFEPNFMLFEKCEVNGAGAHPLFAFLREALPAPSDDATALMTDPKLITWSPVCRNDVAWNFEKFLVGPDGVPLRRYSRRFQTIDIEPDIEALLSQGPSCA
Sequence of Phenylethanolamine N-methyltransferase (Homo sapiens) (P11086 whole entry, looked up): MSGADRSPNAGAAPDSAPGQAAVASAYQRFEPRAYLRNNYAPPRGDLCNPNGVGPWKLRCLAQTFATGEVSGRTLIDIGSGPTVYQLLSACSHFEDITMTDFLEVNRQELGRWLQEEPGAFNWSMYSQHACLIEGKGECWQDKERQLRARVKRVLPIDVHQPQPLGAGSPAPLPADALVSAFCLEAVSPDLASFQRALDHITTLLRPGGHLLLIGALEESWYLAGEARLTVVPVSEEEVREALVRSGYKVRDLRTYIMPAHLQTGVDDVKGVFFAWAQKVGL
Sequence of Nicotinamide N-methyltransferase (Homo sapiens) (P40261 whole entry, looked up): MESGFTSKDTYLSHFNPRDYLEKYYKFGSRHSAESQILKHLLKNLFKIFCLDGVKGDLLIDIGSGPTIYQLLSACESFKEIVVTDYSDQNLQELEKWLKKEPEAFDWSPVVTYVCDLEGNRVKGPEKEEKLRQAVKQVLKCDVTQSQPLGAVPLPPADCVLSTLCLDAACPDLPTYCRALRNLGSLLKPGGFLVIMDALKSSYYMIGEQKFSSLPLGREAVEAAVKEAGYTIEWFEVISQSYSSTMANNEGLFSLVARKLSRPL
Sequence of Catechol O-methyltransferase (Homo sapiens) (P21964 whole entry, looked up): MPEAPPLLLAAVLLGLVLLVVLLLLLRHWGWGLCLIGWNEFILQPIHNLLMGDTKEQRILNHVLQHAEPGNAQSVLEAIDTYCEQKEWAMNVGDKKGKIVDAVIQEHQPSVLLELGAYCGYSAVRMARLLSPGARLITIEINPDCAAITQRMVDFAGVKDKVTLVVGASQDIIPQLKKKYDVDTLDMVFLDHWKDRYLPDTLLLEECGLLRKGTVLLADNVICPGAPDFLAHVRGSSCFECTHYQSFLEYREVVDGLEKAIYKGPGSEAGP
Sequence of N-terminal Xaa-Pro-Lys N-methyltransferase 1 (Homo sapiens) (Q9BV86 whole entry, looked up): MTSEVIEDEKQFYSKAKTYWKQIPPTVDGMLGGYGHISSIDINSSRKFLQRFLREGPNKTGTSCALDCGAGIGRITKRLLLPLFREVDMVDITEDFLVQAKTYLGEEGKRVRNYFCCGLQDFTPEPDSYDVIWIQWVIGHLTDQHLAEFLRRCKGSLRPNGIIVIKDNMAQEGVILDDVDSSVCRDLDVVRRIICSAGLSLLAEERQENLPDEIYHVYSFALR
Sequence of Ubiquitin carboxyl-terminal hydrolase 2 (Homo sapiens) (O75604 whole entry, looked up): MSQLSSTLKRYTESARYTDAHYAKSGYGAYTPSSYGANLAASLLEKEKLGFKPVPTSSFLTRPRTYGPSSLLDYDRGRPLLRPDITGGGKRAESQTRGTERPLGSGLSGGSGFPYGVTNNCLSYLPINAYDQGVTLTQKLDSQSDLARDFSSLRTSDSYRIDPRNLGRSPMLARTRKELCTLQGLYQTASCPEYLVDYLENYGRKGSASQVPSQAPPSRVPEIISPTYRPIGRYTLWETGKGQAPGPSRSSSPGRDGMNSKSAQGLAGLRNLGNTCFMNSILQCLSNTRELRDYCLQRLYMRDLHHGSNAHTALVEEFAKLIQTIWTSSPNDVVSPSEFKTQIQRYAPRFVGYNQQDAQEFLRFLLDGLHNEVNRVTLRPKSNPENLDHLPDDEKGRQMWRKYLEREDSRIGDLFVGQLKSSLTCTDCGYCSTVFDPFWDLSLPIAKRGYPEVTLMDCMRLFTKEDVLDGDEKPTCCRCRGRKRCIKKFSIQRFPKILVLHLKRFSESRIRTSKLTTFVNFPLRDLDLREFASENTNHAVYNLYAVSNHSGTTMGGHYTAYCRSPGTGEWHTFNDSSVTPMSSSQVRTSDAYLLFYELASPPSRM

Take `C[C@@H](OC[C@@]1(c2ccccc2)CC[C@]2(CCC(=O)N2)CN1)c1cc(C(F)(F)F)cc(C(F)(F)F)c1`: the Potency in [1] and in test [2] was 9.34 µM (active) throughout. For the same molecule, the Potency result in test [3] and in [4] was “inactive” throughout. In addition, the Z-AUC in test [5] was -0.524 (inactive); in test [5] (setting [15]), -0.495; in test [5] (measured here: PEO4 Z-AUC) it was -0.395.

As for `C=CC(=O)N[C@H]1CN(c2nc(Nc3cn(C)nc3OC)c3ncn(C)c3n2)C[C@@H]1F`, the Potency in test [1] is 14.8 µM (active); in test [2], 20.9 µM (active). Also, the Potency entry in test [3] and in test [4] was “inactive” in each case.

On to `Nc1nc2cc(-c3ccc4ncc(C(=O)N5CCOCC5)n4c3)ccc2o1`, for which the Potency is 8.33 µM (active) in test [1] and 9.34 µM (active) in test [2]. For the same molecule, the Potency result in [3] and in test [4] was “inactive” throughout. Besides, the Z-AUC was 1.25 (inactive) in test [5], 0.336 in test [5] (setting [15]) and 0.353 in test [5] (measured here: PEO4 Z-AUC).

Consider `O=C(NO)c1cnc(NC2(c3ccccc3)CC2)nc1`, for which the Potency in test [1] and in [2] was 7.42 µM (active) in each case. In addition, in test [6], the outcome is “inactive”. Besides, the Potency result in test [3] and in test [4] was “inactive” in each case. Further, the Z-AUC was -0.236 (inactive) in [5], 0.229 in [5] (setting [15]) and 0.185 in test [5] (measured here: PEO4 Z-AUC).

Turning to `O=C1NC(=O)/C(=C/c2ccc(-c3ccc(F)cc3)o2)S1`, the Potency entry in test [1] is “inactive”.

In the case of `Nc1n[nH]c(N)c1N=Nc1ccc(O)cc1`, the values for the Potency in test [1] and in [2] were 13 µM (active) and 14.6 µM (active), respectively. In addition, the Potency result in test [3] is “inactive”.

For the molecule `Cc1cc(C(=O)Nc2nc3cccc(Cl)c3n2C2CCCCN(C(=O)/C=C/CN(C)C)C2)ccn1` (centres undefined), the Potency in test [1] and in [2] was 6.51 µM (active) each time. Further, in test [3], the Potency entry is “inactive”.

`Cc1ccc(-c2nn(C(C)(C)CNC(=O)c3ccncc3)c3ncnc(N)c23)cc1`: the Potency in test [1] is 8.33 µM (active); in test [2], 7.42 µM (active). The Potency result in test [3] and in [4] was “inactive” in each case.

For the molecule `O=C1Nc2ccccc2/C1=C/c1cc(O)ccc1O`, the Potency is 16.4 µM (active) in [1] and 18.4 µM (active) in test [2]. In addition, the activity in [7] is -4.65%; in [9] it was -18.3%; in test [10], -2.66%. For the same molecule, the activity change, negative = inhibition in test [8] was -0.984%. The Potency entry in test [3] is “inactive”.

`Cc1ccc(S(=O)(=O)Nc2cnccc2C(=O)Nc2nc(-c3cccc(C)c3)cs2)cc1`: the outcome in test [11] was “inactive”. The Potency was 1.37 µM (active) in test [12] and 17.3 µM (active) in test [13].

Consider `Oc1cccc(Nc2ncnc3sc4c(c23)CCCC4)c1`, for which the Potency in test [1] was 9.2 µM (active); in test [2], 8.2 µM (active). Also, in [3], the Potency entry is “inactive”.

In the case of `CC(=O)O/N=C1/C(c2c(O)[nH]c3cc(Br)ccc23)=Nc2ccccc21`, the Potency in [1] was 1.84 µM (active) and 2.09 µM (active); in test [2], 2.06 µM (active) and 2.09 µM (active); in test [14], 20.5 µM (active). Moreover, in [6], the outcome was “inactive”. Further, the Potency entry in test [3] and in test [4] was “inactive” each time. The Z-AUC was -1.48 (inactive) in [5], 0.461 in [5] (setting [15]) and -0.699 in [5] (measured here: PEO4 Z-AUC).
